High-throughput results from PubChem BioAssay.
POLI inh: DNA polymerase iota (human) inhibition. AID 588590. Pol iota fluorescent replication assay, 10 min. Q9UNA4. Potency, µM (highest dose often 115 µM), without a hit: at the highest dose activity, negative = inhibition, hits mostly inhibitors. 390,000 compounds, 1% hits
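Fluorescent replication assay read twice, at 0 min and 10 min after adding 50 nM (final) substrate. Enzyme (10 nM) and compounds were first incubated 15 min at room temperature; enzyme-free buffer wells were negative controls.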
Pol kappa inh: inhibitors of human DNA polymerase kappa; Potency, µM (doses to about 107 µM), for the others: at the top dose activity, negative = inhibition, most hits filed as inhibitors; 400,000 compounds, 0.53% hits; Q9UBT6; AID 588579; purified Pol kappa, fluorescent DNA synthesis assay, 10 min; note: % is set by controls: 0 for no effect and ±100 for the full control effect
Target sequence (Q9UBT6 whole entry, looked up): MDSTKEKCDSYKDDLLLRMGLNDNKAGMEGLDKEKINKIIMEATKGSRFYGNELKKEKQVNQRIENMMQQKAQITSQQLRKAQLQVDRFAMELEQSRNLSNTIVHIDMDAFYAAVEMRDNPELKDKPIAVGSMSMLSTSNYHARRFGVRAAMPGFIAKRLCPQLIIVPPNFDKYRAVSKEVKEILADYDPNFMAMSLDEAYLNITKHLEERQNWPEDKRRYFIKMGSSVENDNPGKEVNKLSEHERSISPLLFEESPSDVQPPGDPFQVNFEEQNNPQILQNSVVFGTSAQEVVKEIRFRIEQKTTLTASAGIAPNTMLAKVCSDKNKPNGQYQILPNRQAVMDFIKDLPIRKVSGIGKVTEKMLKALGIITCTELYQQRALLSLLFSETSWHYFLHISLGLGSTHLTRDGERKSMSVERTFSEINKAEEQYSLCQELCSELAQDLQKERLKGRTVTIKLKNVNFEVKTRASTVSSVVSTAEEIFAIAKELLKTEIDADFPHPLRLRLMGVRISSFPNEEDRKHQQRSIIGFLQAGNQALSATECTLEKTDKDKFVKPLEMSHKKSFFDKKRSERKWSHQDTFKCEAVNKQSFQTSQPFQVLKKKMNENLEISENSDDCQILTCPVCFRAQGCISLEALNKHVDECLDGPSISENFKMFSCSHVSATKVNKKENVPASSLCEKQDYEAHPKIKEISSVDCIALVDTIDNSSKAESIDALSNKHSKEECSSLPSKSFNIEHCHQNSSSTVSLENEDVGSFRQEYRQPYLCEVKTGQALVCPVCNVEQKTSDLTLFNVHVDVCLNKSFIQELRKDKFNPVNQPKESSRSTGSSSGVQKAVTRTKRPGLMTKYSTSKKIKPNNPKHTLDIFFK
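Enzyme at 10 nM met test compounds for 15 min at room temperature. Substrate addition (50 nM final) began the reaction, which was monitored by fluorescence at 0 and 10 min.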
L3MBTL1 block: blocks human L3MBTL1; AlphaScreen L3MBTL1–H3K9me1 peptide binding; 230,000 compounds, 0.66% hits; Potency, µM (titrated, usually from 57.1 µM), without a hit: at the top dose activity, negative = inhibition, hits mostly inhibitors; note: % is set by controls: 0 for no effect and ±100 for the full control effect; nearly all actives have a fitted effect of over 60% in size
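L3MBTL1 (50 nM) pre-complexed 30 min with biotinylated H3(1-15)K9me1 peptide (75 nM), then compounds added for 30 min at room temperature; AlphaScreen streptavidin donor/nickel chelate acceptor beads (10 ug/mL final) read after 30 min dark incubation.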
Pol beta inh: blocks human DNA polymerase beta activity; Potency, µM (titrated, usually from 114 µM), inactives show top-dose activity change, negative = inhibition, actives largely listed as inhibitors; 340,000 compounds, 1.3% hits; Pol beta primer extension/strand displacement, fluorescence kinetic; AID 485314; P06746; note: % is set by controls: 0 for no effect and ±100 for the full control effect
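Pol beta (10 nM) was preincubated with compound for 15 min at room temperature. The reaction was then started with 50 nM substrate and read immediately and after a further 10 min at room temperature.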
POLH inh: DNA polymerase eta (human) inhibition; recombinant Pol eta, fluorescent DNA replication assay; Potency, µM (doses to about 114 µM), for inactives: at the top dose activity change, negative = inhibition, actives largely listed as inhibitors; 390,000 compounds, 1.2% hits; Q9Y253; note: % is set by controls: 0 for no effect and ±100 for the full control effect
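Pol eta at 10 nM preincubated with compounds 15 min at room temperature; reaction started with fluorescent substrate (50 nM final) and read kinetically at 0 and 10 min.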
APE1 inh: inhibitors of human APE1 endonuclease. P27695. AID 2517. Potency, µM (titrated, usually from 65.8 µM), for the others: top-dose activity change, negative = inhibition, hits mostly inhibitors. 350,000 compounds, 0.35% hits. recombinant APE1, TAMRA/BHQ-2 abasic DNA cleavage fluorescence;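 note: plate controls were vehicle for no effect and reference inhibitor for full effect; nearly all actives have a fitted effect of over 55% in size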
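0.75 nM APE1 + cpd, 15 min RT; start w/ 50 nM TAMRA/BHQ-2 THF-abasic dsDNA; kinetic fluor 525/598 nm ×3 reads @60 s; Δ(read3−read1); normalized to DMSO and NSC13755 control wells.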
Starred values were filed as active, the others as inactive; [ ] = dose if it differs, or a comment. The list is not random: actives were taken first. Their share in the collection is about 2.5%. Calls come from the whole dose curve; as a rule, active = well fitted curve in the direction sought with a large enough effect; inconclusive = small, poorly fitted or top-dose-only effect, or another doubt; inactive = no such curve, though single readings can be large; an effect the other way counts as inactive or inconclusive. Potency is the fitted concentration of half-maximal effect.

`O=C(Nc1cc(-c2ccccc2)sc1C(=O)O)c1cccc(F)c1` gave POLI inh inconclusive, Pol kappa inh -15.6%, Pol beta inh 70.8µM*, POLH inh inconclusive and APE1 inh -13.0%.
`Cc1ccc(Cc2c(C)nc3nc(SCC(=O)NCc4ccco4)nn3c2C)cc1` gave POLI inh inconclusive, Pol kappa inh -26.3%, L3MBTL1 block inconclusive, Pol beta inh 22.4µM*, POLH inh inconclusive and APE1 inh -6.2%.
Screening Cc1cc(Br)ccc1NC(=O)C1C2CCC(O2)C1C(=O)O (configuration not stated) returned POLI inh 16.7%, Pol kappa inh 9.3%, L3MBTL1 block 3.8%, Pol beta inh 10.4%, POLH inh -6.9% and APE1 inh 38.4%.
For COc1ccc(CCNC(=O)c2cc(Nc3ccccc3)nc3ccccc23)cc1OC the results were POLI inh 79.4µM*, Pol kappa inh -15.9%[60.1 µM], Pol beta inh 4.0% and POLH inh -7.4%.
For CC(=O)c1c(C)oc2c(Br)cc(NS(=O)(=O)c3ccc(Br)cc3)cc12 the results were POLI inh 79.4µM*, Pol kappa inh -2.6%[60.1 µM], Pol beta inh inconclusive and POLH inh -25.4%.
`O=S(=O)(c1ccc(NC(=S)N/N=C/c2ccc(O)c(O)c2)cc1)N1CCOCC1` gave POLI inh 20µM*, Pol kappa inh inconclusive, L3MBTL1 block inconclusive, Pol beta inh -26.7%, POLH inh -3.3% and APE1 inh 12.6µM*.
Screening CCc1ccccc1NC(=O)C(C)n1nc(-c2ccc(C)c(C)c2)ccc1=O (configuration not stated) returned POLI inh inconclusive, Pol kappa inh -21.6%, Pol beta inh inconclusive and POLH inh -4.7%.
COc1ccc2[nH]cc(CCNc3ncncc3-c3ccc(C(=O)N(C)C)cc3)c2c1 was read as Pol kappa inh 6.0%[60.1 µM] and APE1 inh 14.4%.
CCCCc1nnc(SCCSc2nnc(CCCC)n2N)n1N was read as POLI inh 89.1µM*, Pol kappa inh -5.8%, Pol beta inh 27.8%, POLH inh -10.3% and APE1 inh 14.2%.
Screening O=C(CSc1ccc(-c2nc3ccccc3[nH]2)cn1)N1CCN(C(=O)c2ccco2)CC1 returned POLI inh 15.8µM*, Pol kappa inh 50.1µM*, L3MBTL1 block -0.3%, Pol beta inh inconclusive, POLH inh inconclusive and APE1 inh inconclusive.
`Cc1ccc(-c2cnc(NCc3ccc(C(F)(F)F)cc3)n2C)cc1` gave POLI inh inconclusive, Pol kappa inh -12.0%, Pol beta inh inconclusive and POLH inh -19.2%.
`Clc1ccc(CSc2nnc(-c3cccnc3)n2Cc2ccco2)c(Cl)c1` gave POLI inh -6.7%, Pol kappa inh -22.9%, L3MBTL1 block -25.5%, Pol beta inh 50.1µM*, POLH inh inconclusive and APE1 inh 1.5%.
NC(=O)c1cc(NC(=O)c2cc(Br)c(Br)s2)cc(C(N)=O)c1 was read as POLI inh 5.2%, Pol kappa inh -22.4%, L3MBTL1 block inconclusive, Pol beta inh 39.8µM*, POLH inh -2.6% and APE1 inh 14.2%.
`CC(/C=C/c1ccco1)=N\NC(=O)c1cccnc1` gave POLI inh 39.8µM*, Pol kappa inh inconclusive, Pol beta inh inconclusive, POLH inh inconclusive and APE1 inh -2.4%.
Screening COc1ccc(-c2cc(C(=O)Nc3cc(OC)c(OC)c(OC)c3)no2)cc1OC returned POLI inh -13.0%, Pol kappa inh -6.8%, L3MBTL1 block 4.7%, Pol beta inh 15.0%, POLH inh 2.5% and APE1 inh -3.4%.
O=C(NCc1ccco1)C(c1ccc(F)cc1)N(CC1CCCO1)C(=O)Cn1nnc2ccccc21 (configuration not stated) was read as POLI inh 16.2%, Pol kappa inh -6.3%, Pol beta inh 0.316µM*, POLH inh -17.2% and APE1 inh 0.1%.
`CS(=O)(=O)c1ccc(C(=O)OCC(=O)N2CCc3ccccc32)cc1[N+](=O)[O-]` gave POLI inh 1.3% and Pol kappa inh -2.6%.
COc1ccc(CNC(=O)CSc2ccsc2[N+](=O)[O-])cc1 was read as POLI inh inconclusive, Pol kappa inh inconclusive, L3MBTL1 block -3.5%, Pol beta inh -2.4%, POLH inh 50.1µM* and APE1 inh 2.4%.
COc1ccc(-c2cc(-c3cccs3)c(C#N)c(SCC(=O)NCc3ccco3)n2)cc1 was read as POLI inh 8.0%, Pol kappa inh -3.6%, L3MBTL1 block -8.8%, Pol beta inh 12.6µM*, POLH inh 10.0% and APE1 inh 0.4%.
Screening COc1ccc(CCNC(=O)c2cc3c(=O)n4ccccc4nc3n(C3CCCCC3)c2=N)cc1OC returned POLI inh -13.8%, Pol kappa inh -6.8%, Pol beta inh 25.1µM*, POLH inh -23.4% and APE1 inh 5.7%.
Cc1ccccc1-c1nc(NCc2cccs2)c2ccccc2n1 was read as Pol kappa inh -6.1%[60.1 µM] and APE1 inh inconclusive.
`COc1ccc(OC)c2c(/C=C/c3c(C)[nH]c4ccccc34)ccnc12` gave POLI inh 11.6% and Pol kappa inh -18.1%.
Screening CCC[C@@H]1CC(C(=O)NC(C2O[C@H](SC)C(OP(=O)(O)O)[C@H](O)[C@H]2O)[C@H](C)Cl)N(C)C1 (some centres not stated) returned Pol kappa inh -5.9%[60.1 µM].
`COc1cccc(C(=O)Nc2ccccc2SCc2cc(=O)c3cccc(C)c3[nH]2)c1` gave POLI inh -5.7%, Pol kappa inh -6.7%[60.1 µM], Pol beta inh 6.4% and POLH inh -2.3%.
`O=C(Nc1cccc(S(=O)(=O)NC2=NCCCCC2)c1)c1cc(-c2ccccc2)nc2ccccc12` gave POLI inh 9.0%, Pol kappa inh -9.7%, L3MBTL1 block -5.9%, Pol beta inh 9.1%, POLH inh -4.0% and APE1 inh inconclusive.
Screening O=C1c2sc3nc4n(c(=O)c3c2CCC1Br)CCCCC4 (configuration not stated) returned POLI inh inconclusive, Pol kappa inh -6.4%, L3MBTL1 block -8.2%, Pol beta inh 50.1µM*, POLH inh inconclusive and APE1 inh -4.0%.
`Cn1c(=O)c2[nH]c(SCCN3CCOCC3)nc2n(C)c1=S` gave POLI inh 17.8µM*, Pol kappa inh -18.5% and POLH inh 6.5%.
For COc1ccc(C2=NOC(C(=O)NCc3ccco3)C2)cc1 (configuration not stated) the results were POLI inh -12.9%, Pol kappa inh -5.3%, Pol beta inh -18.7%, POLH inh -2.8% and APE1 inh 5.2%.
Screening Cc1ccc(OCCC(=O)OCC(=O)Nc2ccc(Cl)cn2)cc1 returned POLI inh inconclusive, Pol kappa inh -37.8%, L3MBTL1 block inconclusive, Pol beta inh -21.4%, POLH inh 15.8µM* and APE1 inh -2.1%.
